Assay results from the supplement of paper PMC12067093, “Discovery and optimisation of a covalent ligand for TRIM25 and its application to targeted protein ubiquitination” (Chemical Science, 2025).
The full data set covers some 21,000 targets. This sample favours those with the largest changes.

Compound: Cc1cc(ccc1-c1ccccc1)C(=O)N1CCCN(CC1)C(=O)CCl [compound 10]
Assay: probe-labelled cysteine peptide fold change vs DMSO (competition) (log2 fold change); higher = less target engagement (more negative = stronger competition)
Conditions: THP-1, incubation time: 4 h
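Further: competitive profiling in live THP-1 cells: cysteine peptides tagged with an iodoacetamide desthiobiotin (IA-DTB) probe, intensity after compound treatment relative to DMSO-treated cells.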

Sequence of UniProt Q8NAF0 (Q8NAF0 whole entry, looked up): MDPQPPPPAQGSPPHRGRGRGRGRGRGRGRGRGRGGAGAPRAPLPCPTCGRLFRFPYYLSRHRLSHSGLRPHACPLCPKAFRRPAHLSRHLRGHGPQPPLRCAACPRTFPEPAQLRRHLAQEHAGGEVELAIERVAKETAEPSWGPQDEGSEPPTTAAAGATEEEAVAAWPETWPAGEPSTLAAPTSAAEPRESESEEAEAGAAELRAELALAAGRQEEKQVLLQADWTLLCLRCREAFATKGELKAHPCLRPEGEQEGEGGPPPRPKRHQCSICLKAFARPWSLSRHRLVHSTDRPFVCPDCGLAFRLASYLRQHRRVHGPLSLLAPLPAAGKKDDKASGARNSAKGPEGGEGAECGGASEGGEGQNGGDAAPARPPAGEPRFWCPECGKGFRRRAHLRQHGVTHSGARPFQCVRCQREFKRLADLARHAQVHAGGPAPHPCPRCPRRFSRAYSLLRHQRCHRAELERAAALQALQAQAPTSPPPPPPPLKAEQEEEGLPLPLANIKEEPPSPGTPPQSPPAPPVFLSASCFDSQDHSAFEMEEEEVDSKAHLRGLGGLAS
Sequence of UniProt Q5JSH3 (Q5JSH3 whole entry, looked up): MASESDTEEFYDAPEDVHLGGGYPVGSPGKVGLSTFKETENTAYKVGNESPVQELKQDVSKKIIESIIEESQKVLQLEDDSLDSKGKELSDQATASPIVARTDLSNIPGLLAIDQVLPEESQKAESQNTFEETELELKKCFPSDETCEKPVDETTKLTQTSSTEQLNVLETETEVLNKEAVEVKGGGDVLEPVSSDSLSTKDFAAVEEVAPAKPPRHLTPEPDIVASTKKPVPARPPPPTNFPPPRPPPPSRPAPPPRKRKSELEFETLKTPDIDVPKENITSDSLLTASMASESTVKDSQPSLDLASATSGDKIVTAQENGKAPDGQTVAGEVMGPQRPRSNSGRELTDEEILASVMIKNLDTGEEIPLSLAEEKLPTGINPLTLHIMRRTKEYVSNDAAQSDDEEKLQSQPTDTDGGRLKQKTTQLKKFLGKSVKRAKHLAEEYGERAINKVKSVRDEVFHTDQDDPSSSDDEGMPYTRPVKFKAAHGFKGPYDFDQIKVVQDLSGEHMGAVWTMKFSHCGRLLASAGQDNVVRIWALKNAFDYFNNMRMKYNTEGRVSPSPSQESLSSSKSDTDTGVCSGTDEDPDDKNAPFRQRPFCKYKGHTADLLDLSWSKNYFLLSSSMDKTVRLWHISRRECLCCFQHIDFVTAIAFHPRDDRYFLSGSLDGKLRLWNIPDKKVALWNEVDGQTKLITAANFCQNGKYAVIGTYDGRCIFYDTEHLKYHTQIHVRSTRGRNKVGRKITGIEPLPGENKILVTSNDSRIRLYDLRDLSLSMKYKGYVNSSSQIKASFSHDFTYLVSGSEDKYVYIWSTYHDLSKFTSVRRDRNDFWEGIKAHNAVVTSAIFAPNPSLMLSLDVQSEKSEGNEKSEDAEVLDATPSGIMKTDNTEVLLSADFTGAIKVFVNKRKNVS
Sequence of UniProt Q9Y3S2 (Q9Y3S2 whole entry, looked up): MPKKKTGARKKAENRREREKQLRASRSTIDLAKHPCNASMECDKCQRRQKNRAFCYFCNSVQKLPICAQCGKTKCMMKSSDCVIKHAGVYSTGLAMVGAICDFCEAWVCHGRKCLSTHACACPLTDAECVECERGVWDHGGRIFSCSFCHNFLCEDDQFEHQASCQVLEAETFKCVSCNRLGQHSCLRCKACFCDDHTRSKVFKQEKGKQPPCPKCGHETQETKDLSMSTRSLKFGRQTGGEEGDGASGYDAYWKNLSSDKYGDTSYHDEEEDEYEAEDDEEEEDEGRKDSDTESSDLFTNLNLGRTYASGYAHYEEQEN
Sequence of UniProt Q15061 (Q15061 whole entry, looked up): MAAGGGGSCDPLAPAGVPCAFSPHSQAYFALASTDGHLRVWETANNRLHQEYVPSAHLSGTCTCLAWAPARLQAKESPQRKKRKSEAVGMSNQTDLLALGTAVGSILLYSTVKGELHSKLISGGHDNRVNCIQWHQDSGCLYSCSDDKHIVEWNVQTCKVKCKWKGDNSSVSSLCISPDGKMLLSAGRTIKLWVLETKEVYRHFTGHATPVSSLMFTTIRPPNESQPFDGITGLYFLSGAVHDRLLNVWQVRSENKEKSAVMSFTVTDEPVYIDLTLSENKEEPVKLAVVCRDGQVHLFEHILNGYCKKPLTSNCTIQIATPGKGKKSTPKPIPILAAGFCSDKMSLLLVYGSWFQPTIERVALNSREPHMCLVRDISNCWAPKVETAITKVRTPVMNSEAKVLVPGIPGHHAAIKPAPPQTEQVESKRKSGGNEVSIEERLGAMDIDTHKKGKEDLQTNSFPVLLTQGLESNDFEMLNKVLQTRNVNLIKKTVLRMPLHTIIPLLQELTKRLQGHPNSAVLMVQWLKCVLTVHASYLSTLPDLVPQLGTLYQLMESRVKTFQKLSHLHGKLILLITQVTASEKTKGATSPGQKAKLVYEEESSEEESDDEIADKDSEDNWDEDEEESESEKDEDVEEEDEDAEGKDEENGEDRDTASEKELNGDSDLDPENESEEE
Sequence of UniProt Q9HAD4 (Q9HAD4 whole entry, looked up): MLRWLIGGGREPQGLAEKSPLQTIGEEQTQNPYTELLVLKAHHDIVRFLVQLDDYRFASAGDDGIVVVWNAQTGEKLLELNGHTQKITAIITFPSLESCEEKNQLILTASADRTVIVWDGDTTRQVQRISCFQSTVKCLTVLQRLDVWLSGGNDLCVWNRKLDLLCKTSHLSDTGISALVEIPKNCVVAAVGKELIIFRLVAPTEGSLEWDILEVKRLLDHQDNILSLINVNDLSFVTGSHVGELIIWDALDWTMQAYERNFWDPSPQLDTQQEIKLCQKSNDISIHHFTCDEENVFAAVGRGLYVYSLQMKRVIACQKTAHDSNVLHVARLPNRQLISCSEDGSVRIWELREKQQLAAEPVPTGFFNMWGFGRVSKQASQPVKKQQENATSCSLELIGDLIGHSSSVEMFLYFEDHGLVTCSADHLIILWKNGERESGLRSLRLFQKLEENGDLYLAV
Sequence of UniProt Q8N6M9 (Q8N6M9 whole entry): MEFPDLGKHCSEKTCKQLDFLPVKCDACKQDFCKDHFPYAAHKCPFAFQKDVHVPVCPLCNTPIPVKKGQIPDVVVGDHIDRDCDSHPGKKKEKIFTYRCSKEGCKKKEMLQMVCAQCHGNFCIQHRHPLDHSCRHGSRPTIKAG
Sequence of UniProt Q9H8G1 (Q9H8G1 whole entry): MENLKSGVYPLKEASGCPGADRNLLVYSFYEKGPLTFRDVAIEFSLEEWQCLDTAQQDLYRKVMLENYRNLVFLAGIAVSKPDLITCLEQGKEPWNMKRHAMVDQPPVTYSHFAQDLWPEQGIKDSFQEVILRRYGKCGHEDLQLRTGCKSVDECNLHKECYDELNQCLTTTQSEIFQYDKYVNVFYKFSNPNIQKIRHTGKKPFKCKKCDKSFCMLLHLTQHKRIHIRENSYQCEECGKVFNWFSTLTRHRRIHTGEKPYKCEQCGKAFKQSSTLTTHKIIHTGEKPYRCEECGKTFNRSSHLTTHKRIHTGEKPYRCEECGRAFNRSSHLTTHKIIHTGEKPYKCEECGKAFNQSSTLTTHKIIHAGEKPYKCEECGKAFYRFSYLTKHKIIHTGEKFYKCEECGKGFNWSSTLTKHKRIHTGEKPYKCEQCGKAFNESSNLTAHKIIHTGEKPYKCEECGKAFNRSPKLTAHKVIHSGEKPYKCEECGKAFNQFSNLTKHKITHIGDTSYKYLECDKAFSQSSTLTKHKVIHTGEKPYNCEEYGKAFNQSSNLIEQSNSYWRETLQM
Sequence of UniProt Q9Y4P8 (Q9Y4P8 whole entry, looked up): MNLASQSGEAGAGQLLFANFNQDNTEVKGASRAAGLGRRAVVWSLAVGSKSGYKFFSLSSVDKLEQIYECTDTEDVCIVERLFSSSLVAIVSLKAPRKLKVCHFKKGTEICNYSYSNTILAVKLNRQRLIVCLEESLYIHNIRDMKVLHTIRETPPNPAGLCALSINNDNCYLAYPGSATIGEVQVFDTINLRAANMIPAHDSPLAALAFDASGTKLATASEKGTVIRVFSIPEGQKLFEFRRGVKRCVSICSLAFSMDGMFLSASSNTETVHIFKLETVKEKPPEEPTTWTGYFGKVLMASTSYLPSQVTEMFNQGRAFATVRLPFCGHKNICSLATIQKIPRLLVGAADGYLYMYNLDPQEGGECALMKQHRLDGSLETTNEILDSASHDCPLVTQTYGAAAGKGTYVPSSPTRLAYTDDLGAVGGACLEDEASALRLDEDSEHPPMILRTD
Sequence of UniProt Q96ME7 (Q96ME7 whole entry, looked up): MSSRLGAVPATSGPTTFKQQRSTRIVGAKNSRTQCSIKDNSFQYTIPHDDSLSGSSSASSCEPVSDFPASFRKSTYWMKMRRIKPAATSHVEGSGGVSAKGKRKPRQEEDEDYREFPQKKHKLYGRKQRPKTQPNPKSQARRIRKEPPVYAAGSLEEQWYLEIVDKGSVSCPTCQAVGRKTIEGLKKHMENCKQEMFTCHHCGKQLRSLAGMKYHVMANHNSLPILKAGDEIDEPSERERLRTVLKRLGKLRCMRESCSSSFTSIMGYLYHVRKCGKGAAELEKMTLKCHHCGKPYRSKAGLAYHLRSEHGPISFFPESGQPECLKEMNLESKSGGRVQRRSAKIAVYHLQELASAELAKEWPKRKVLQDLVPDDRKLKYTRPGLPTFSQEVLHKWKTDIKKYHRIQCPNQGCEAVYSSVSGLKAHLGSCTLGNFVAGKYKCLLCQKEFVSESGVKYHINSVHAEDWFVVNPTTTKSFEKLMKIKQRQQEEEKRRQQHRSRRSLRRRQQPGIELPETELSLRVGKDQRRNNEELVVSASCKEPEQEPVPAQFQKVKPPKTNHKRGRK
Sequence of UniProt Q5VV52 (Q5VV52 whole entry, looked up): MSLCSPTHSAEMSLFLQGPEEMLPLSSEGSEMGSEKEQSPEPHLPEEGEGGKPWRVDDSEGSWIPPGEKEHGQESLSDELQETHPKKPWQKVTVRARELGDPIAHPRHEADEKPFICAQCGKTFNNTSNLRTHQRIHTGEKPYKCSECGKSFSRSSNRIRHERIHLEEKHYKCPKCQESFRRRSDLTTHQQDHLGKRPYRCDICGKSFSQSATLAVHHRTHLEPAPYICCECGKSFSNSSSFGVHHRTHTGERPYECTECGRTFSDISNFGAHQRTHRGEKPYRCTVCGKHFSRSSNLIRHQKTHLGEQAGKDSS

For “ZW10_O43264_650_LGIVWQDVLPVNIYCK (UniProt O43264)”, the “probe-labelled cysteine peptide fold change” value (10 µM) was 0.139 and the “probe-labelled cysteine peptide fold change” value (50 µM) was 0.206.
With “WDR48_Q8TAF3_366_GGASIIQCHILNDKR (UniProt Q8TAF3)” the “probe-labelled cysteine peptide fold change” value (10 µM) was 0.239 and the “probe-labelled cysteine peptide fold change” value (50 µM) was -0.0402.
“ZNF451_Q9Y4E5_476_TWFCECNQR (UniProt Q9Y4E5)” was tested, and the “probe-labelled cysteine peptide fold change” value (10 µM) was 0.0139 and the “probe-labelled cysteine peptide fold change” value (50 µM) was 0.0709.
In the case of “ZNF451_Q9Y4E5_150_TGTINCGTK (UniProt Q9Y4E5)”, the “probe-labelled cysteine peptide fold change” value (10 µM) is reported as -0.175 and the “probe-labelled cysteine peptide fold change” value (50 µM) is reported as -1.18.
For “ZW10_O43264_588_RLGTECFLAQMR (UniProt O43264)”, the “probe-labelled cysteine peptide fold change” value (10 µM) was 0.00573 and the “probe-labelled cysteine peptide fold change” value (50 µM) was -0.0952.
With “ZC3HAV1_Q7Z2W4_7_ADPEVCCFITK (UniProt Q7Z2W4)” the “probe-labelled cysteine peptide fold change” value (10 µM) was 0.158 and the “probe-labelled cysteine peptide fold change” value (50 µM) was 0.175.
“ZC3HAV1_Q7Z2W4_168_QQICNQQPPCSR (UniProt Q7Z2W4)” was tested, and the “probe-labelled cysteine peptide fold change” value (10 µM) was 0.0782 and the “probe-labelled cysteine peptide fold change” value (50 µM) was -0.158.
For “ZNF217_O75362_641_SAVETQANNLICR (UniProt O75362)”, the “probe-labelled cysteine peptide fold change” value (10 µM) was -0.181 and the “probe-labelled cysteine peptide fold change” value (50 µM) was -0.0706.
For “WDR81_Q562E7_215_GSPACPSLLR (UniProt Q562E7)”, the “probe-labelled cysteine peptide fold change” value (10 µM) was -0.185 and the “probe-labelled cysteine peptide fold change” value (50 µM) was -0.529.
For “ZC3H12A_Q5D1E8_374_RPSPSSQSSSLLTESEQCSLDGK (UniProt Q5D1E8)”, the “probe-labelled cysteine peptide fold change” value (10 µM) was -0.349 and the “probe-labelled cysteine peptide fold change” value (50 µM) was -0.484.
With “ZNF189_O75820_262_CSDCGK<|>ZSCAN22_P52741_466_CSDCGK<|>ZNF16_Q09FC8_435_CSDCGK<|>ZNF81_Q2M218_640_CSDCGK<|>ZNF134_Q5JVG2_290_CSDCGK<|>ZNF415_Q8N8J6_574_CSDCGK (UniProt Q8N8J6+Q5JVG2+Q2M218+Q09FC8+P52741+O75820)” the “probe-labelled cysteine peptide fold change” value (10 µM) was 0.0389 and the “probe-labelled cysteine peptide fold change” value (50 µM) was 0.142.
“ZMYM2_Q9UBW7_608_LYNFCNSSCVAK (UniProt Q9UBW7)” was tested, and the “probe-labelled cysteine peptide fold change” value (10 µM) was -0.186 and the “probe-labelled cysteine peptide fold change” value (50 µM) was -1.35.
“ZFAND2A_Q8N6M9_84_GQIPDVVVGDHIDRDCDSHPGK (UniProt Q8N6M9)” was tested, and the “probe-labelled cysteine peptide fold change” value (10 µM) was 1.7 and the “probe-labelled cysteine peptide fold change” value (50 µM) was 3.88.
For “ZNF691_Q5VV52_176_CQESFR (UniProt Q5VV52)”, the “probe-labelled cysteine peptide fold change” value (10 µM) was -0.0275 and the “probe-labelled cysteine peptide fold change” value (50 µM) was -0.0396.
In the case of “WASHC5_Q12768_385_WLMLHTADSACDPNNKR (UniProt Q12768)”, the “probe-labelled cysteine peptide fold change” value (10 µM) is reported as -2.11 and the “probe-labelled cysteine peptide fold change” value (50 µM) is reported as -2.63.
“WDR3_Q9UNX4_183_WWDLDTQHCFK (UniProt Q9UNX4)” was tested, and the “probe-labelled cysteine peptide fold change” value (10 µM) was 0.0656 and the “probe-labelled cysteine peptide fold change” value (50 µM) was 0.271.
For “ZC3H11A_O75152_588_SVLTPLRGDVASCNTQVAEK (UniProt O75152)”, the “probe-labelled cysteine peptide fold change” value (10 µM) was -0.0147 and the “probe-labelled cysteine peptide fold change” value (50 µM) was 0.00571.
“ZDHHC21_Q8IVQ6_112_CGHCVR (UniProt Q8IVQ6)” was tested, and the “probe-labelled cysteine peptide fold change” value (10 µM) was 0.0718 and the “probe-labelled cysteine peptide fold change” value (50 µM) was -0.0337.
In the case of “WDFY4_Q6ZS81_2352_EAEGEPDEVGVDCTQLTFFPALHESLHSEDFLELCR (UniProt Q6ZS81)”, the “probe-labelled cysteine peptide fold change” value (10 µM) is reported as -0.125 and the “probe-labelled cysteine peptide fold change” value (50 µM) is reported as -0.598.
For “ZC3HAV1_Q7Z2W4_513_VDDHDSEEICLDHLCK (UniProt Q7Z2W4)”, the “probe-labelled cysteine peptide fold change” value (10 µM) was 0.0207 and the “probe-labelled cysteine peptide fold change” value (50 µM) was -0.396.
“WDR43_Q15061_291_LAVVCR (UniProt Q15061)” was tested, and the “probe-labelled cysteine peptide fold change” value (10 µM) was 0.0146 and the “probe-labelled cysteine peptide fold change” value (50 µM) was 0.0317.
In the case of “WIPI2_Q9Y4P8_430_LAYTDDLGAVGGACLEDEASALRLDEDSEHPPMILR (UniProt Q9Y4P8)”, the “probe-labelled cysteine peptide fold change” value (10 µM) is reported as -0.352 and the “probe-labelled cysteine peptide fold change” value (50 µM) is reported as -0.0492.
“WDHD1_O75717_285_GYAICGLAWHPTCGR (UniProt O75717)” was tested, and the “probe-labelled cysteine peptide fold change” value (10 µM) was -0.0417 and the “probe-labelled cysteine peptide fold change” value (50 µM) was -0.0589.
“WDR41_Q9HAD4_291_SNDISIHHFTCDEENVFAAVGR (UniProt Q9HAD4)” was tested, and the “probe-labelled cysteine peptide fold change” value (10 µM) was 0.135 and the “probe-labelled cysteine peptide fold change” value (50 µM) was 0.418.
“ZNF512B_Q96KM6_6_TDPFCVGGR (UniProt Q96KM6)” was tested, and the “probe-labelled cysteine peptide fold change” value (10 µM) was -0.0569 and the “probe-labelled cysteine peptide fold change” value (50 µM) was 0.0733.
For “ZYX_Q15942_467_AYHPHCFTCVVCAR (UniProt Q15942)”, the “probe-labelled cysteine peptide fold change” value (10 µM) was 0.229 and the “probe-labelled cysteine peptide fold change” value (50 µM) was 0.194.
With “WDR47_O94967_672_GSIYCVAWSPCGQLLATGSNDK (UniProt O94967)” the “probe-labelled cysteine peptide fold change” value (10 µM) was -0.439 and the “probe-labelled cysteine peptide fold change” value (50 µM) was -1.25.
“YY1AP1_Q9H869_689_AHMNVDIACAVADGENAFQGLEPK (UniProt Q9H869)” was tested, and the “probe-labelled cysteine peptide fold change” value (10 µM) was -0.0161 and the “probe-labelled cysteine peptide fold change” value (50 µM) was 0.141.
For “WDR77_Q9BQA1_186_DSVFLSCSEDNR (UniProt Q9BQA1)”, the “probe-labelled cysteine peptide fold change” value (10 µM) was 0.136 and the “probe-labelled cysteine peptide fold change” value (50 µM) was 0.227.
With “ZNF512_Q96ME7_540_NNEELVVSASCK (UniProt Q96ME7)” the “probe-labelled cysteine peptide fold change” value (10 µM) was 0.0455 and the “probe-labelled cysteine peptide fold change” value (50 µM) was 0.0373.
In the case of “WDR44_Q5JSH3_701_LITAANFCQNGK (UniProt Q5JSH3)”, the “probe-labelled cysteine peptide fold change” value (10 µM) is reported as -0.0485 and the “probe-labelled cysteine peptide fold change” value (50 µM) is reported as 0.165.
In the case of “ZNF330_Q9Y3S2_120+122_CLSTHACACPLTDAECVECER (UniProt Q9Y3S2)”, the “probe-labelled cysteine peptide fold change” value (10 µM) is reported as 0.16 and the “probe-labelled cysteine peptide fold change” value (50 µM) is reported as -0.138.
With “ZNF430_Q9H8G1_138_CGHEDLQLR (UniProt Q9H8G1)” the “probe-labelled cysteine peptide fold change” value (10 µM) was -0.195 and the “probe-labelled cysteine peptide fold change” value (50 µM) was -0.412.
With “ZNF579_Q8NAF0_77_LSHSGLRPHACPLCPK (UniProt Q8NAF0)” the “probe-labelled cysteine peptide fold change” value (10 µM) was 0.112 and the “probe-labelled cysteine peptide fold change” value (50 µM) was -0.0195.
For “WDR6_Q9NNW5_830_LACHVMHLSSHR (UniProt Q9NNW5)”, the “probe-labelled cysteine peptide fold change” value (10 µM) was 0.144 and the “probe-labelled cysteine peptide fold change” value (50 µM) was 0.0864.
For “XPO1_O14980_528_DLLGLCEQKR (UniProt O14980)”, the “probe-labelled cysteine peptide fold change” value (10 µM) was -0.248 and the “probe-labelled cysteine peptide fold change” value (50 µM) was -1.11.
“ZNF280C_Q8ND82_388_ICELSFETEHILLQHMK (UniProt Q8ND82)” was tested, and the “probe-labelled cysteine peptide fold change” value (10 µM) was 0.00547 and the “probe-labelled cysteine peptide fold change” value (50 µM) was 0.0405.
With “ZNF76_P36508_342_HHVVHTHCK (UniProt P36508)” the “probe-labelled cysteine peptide fold change” value (10 µM) was -0.115 and the “probe-labelled cysteine peptide fold change” value (50 µM) was -0.0476.
In the case of “ZC3H10_Q96K80_140_EEVPICR (UniProt Q96K80)”, the “probe-labelled cysteine peptide fold change” value (10 µM) is reported as -0.106 and the “probe-labelled cysteine peptide fold change” value (50 µM) is reported as 0.152.
For “XRN2_Q9H0D6_715_HHPLHDFILELYQTGSTEPVEVPPELCHGIQGK (UniProt Q9H0D6)”, the “probe-labelled cysteine peptide fold change” value (10 µM) was -0.0366 and the “probe-labelled cysteine peptide fold change” value (50 µM) was 0.0175.
